# Assay outcomes deposited in PubChem by National Center for Advancing Translational Sciences (NCATS).
# SW480 rereplic – induces DNA re-replication in SW480 colon adenocarcinoma cells. SW480 DNA re-replication, Hoechst DNA content imaging, 48 h. Potency, µM (titrated, usually from 46.1 µM), without a hit: at the highest dose re-replication activation, usual class: activators. 340,000 compounds, 1.8% hits; also: potency is read from the fitted curve at half-maximal effect; % of control where 0% means no effect; nearly all actives have a fitted effect of over 55% in size
#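 250 cells/well; 23 nL cpd via pin tool; 48 hr, 37 C, 5% CO2; Hoechst 40 min; imager read of total nuclear intensity, ex 405/em 500-530 nm.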
# MCF10A rereplic – induces DNA re-replication in MCF 10a normal breast cells; MCF 10A DNA re-replication, Hoechst nuclear intensity, 48 h; Potency, µM (series often up to 46.1 µM), for inactives: at the top dose activity, positive = re-replication, most hits filed as activators; 350,000 compounds, 2.9% hits; AID 624296; also: potency is read from the fitted curve at half-maximal effect; % of control where 0% means no effect; nearly all actives have a fitted effect of over 50% in size
# IL-1B inflam inh – blocks inflammasome-driven IL-1 beta release; THP-1 LPS/ATP IL-1B secretion, AlphaLISA, 16 h; stronger effect = lower value; activity change, % at 57.5 µM; 360,000 compounds, 4.7% hits; AID 743279; in the data active = activity change below about -50%; inconclusive = mostly about -30% to -49%; also: % is scaled to controls: 0 for no effect and ±100 for the full control effect
#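 Secreted IL-1B measured by AlphaLISA bead assay after 16 h compound exposure of THP-1 cells; compounds (final up to 57.5 uM) added 1 h before LPS (250 ng/mL) and ATP (1.25 mM) stimulation; lower signal means less secretion.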
# BCR signal inh – chronic active BCR signaling inhibition; ABC-DLBCL IkBa-CBG/CBR reporter, luminescence ratio, 4 h; Potency, µM (doses to about 46.1 µM), for the others: top-dose activity change, negative = inhibition, actives largely listed as inhibitors; 340,000 compounds, 0.05% hits; AID 493014; active = well fitted inhibition curve with a large enough effect in the signal ratio, with a control signal flat, not every such curve was filed as active; inconclusive = small, poorly fitted or top-dose-only effect, or effect the other way, or a change in a side signal; the % refers to the signal ratio;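 also: potency is read from the fitted curve at half-maximal effect; plate controls were basal doxycycline-induced cells for no effect and cells given 10 µM MG132 for full effect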
#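 TMD8 human ABC-DLBCL cells with doxycycline-inducible IκBα–green luciferase fusion and unfused red luciferase, in 0.5% FBS medium; compounds up to 46 uM, 4 h at 37C. Green/red luminescence ratio, filter-overlap corrected, fitted to concentration-response curves.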
# TDP1 cell noCPT – qHTS for Inhibitors of human tyrosyl-DNA phosphodiesterase 1 (TDP1): qHTS in cells in absence of CPT; DT40 Tdp1-/- hTDP1 cells, no CPT, ATP luminescence, 48 h; Potency, µM (series often up to 46.2 µM), inactives show top-dose activity change, negative = growth inhibition, actives largely listed as inhibitors; 420,000 compounds, 15% hits; also: potency is read from the fitted curve at half-maximal effect; % is scaled to controls: 0 for no effect and ±100 for the full control effect; nearly all actives have a fitted effect of over 55% in size
#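 Stably hTDP1-transfected Tdp1-null chicken DT40 cells were treated with library compounds minus camptothecin and grown for at least 48 hr at 37 °C, after which cellular ATP was quantified by luminescence.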
# TDP1 cell CPT – growth inhibition of DT40 Tdp1-/-;hTDP1 cells with camptothecin (screen for TDP1 inhibitors) | chicken DT40 Tdp1-/-;hTDP1 cells + 20 nM CPT, ATP luminescence, 48 h | Potency, µM (top dose mostly 46.2 µM), without a hit: at the highest dose activity change, negative = growth inhibition, hits mostly inhibitors | 420,000 compounds, 12% hits | AID 686979; also: potency is read from the fitted curve at half-maximal effect; % is scaled to controls: 0 for no effect and ±100 for the full control effect; nearly all actives have a fitted effect of over 55% in size
#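 Cell growth measured by CellTiter-Glo luminescence after a minimum 48 h, 37 C compound exposure with 20 nM CPT in Tdp1-knockout DT40 cells stably expressing hTDP1, seeded 400/well; qHTS titration format.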
# * = called active by the depositor; ? = inconclusive; . = no result shown; [ ] = remark or other dose. Hits are enriched below; roughly 19% of the tested compounds scored in any of these assays. Unless noted, calls follow the shape of the dose curve; as a rule, active = well fitted curve in the direction sought with a large enough effect; inconclusive = small, poorly fitted or top-dose-only effect, or another doubt; inactive = no such curve, though single readings can be large; an effect the other way counts as inactive or inconclusive.
SMILES,SW480 rereplic,MCF10A rereplic,IL-1B inflam inh,BCR signal inh,TDP1 cell noCPT,TDP1 cell CPT
COc1ccc2nc(C)cc(NCc3cccc(C(F)(F)F)c3)c2c1,23.1µM*,20.6µM*,-96.0*,-6.2%,13µM*,14.6µM*
CCc1ccccc1NC(=O)N1CC(CC)Oc2ccc(Cl)cc21 (configuration not stated),.,.,.,.,?,20.6µM*
Nc1ccn(C2OC(COC(=O)C34CC5CC(CC(C5)C3)C4)C(O)C2O)c(=O)n1 (configuration not stated),?,-2.3%,10.9,.,0.366µM*,0.0517µM*
CCCc1cc(C(=O)N2CCCC(C(=O)c3cc(C)c(OC)c(C)c3)C2)n(C)n1 (configuration not stated),1.7%,?,5.7,0.0%,?,-41.6%
CCOC(=O)c1[nH]c(C)c(CCC(=O)Nc2ccc(N(CC)CC)cc2C)c1C,.,.,.,.,20.6µM*,23.1µM*
N#C/C(=C\c1c(N2CCCCCC2)nc2ccccn2c1=O)C(N)=O,-5.3%,-7.4%,-12.8,-0.2%,-16.6%,5.5%
Cc1ccc(S(=O)(=O)N2CCN(c3ccnc4cc(Cl)ccc34)CC2)cc1,-18.7%,13.1%,-80.8*,0.2%,23.1µM*,23.1µM*
COc1ccc(NC(=O)CCc2nc(-c3ccc(C)cc3)no2)c(OC)c1,-10.5%,4.8%,23.9,2.8%,18.4µM*,?
Cc1cc(C)cc(NC(=O)CNS(=O)(=O)c2ccc3nc(C)sc3c2)c1,.,.,.,.,-12.8%,-6.5%
Cc1cc(C)c(CSc2nnc(C)n3c2cc2occc23)c(C)c1,.,.,.,.,20.6µM*,18.4µM*
CCOC(=O)[C@]12CCC=C1N(Cc1ccccc1)C(=O)[C@H](CC(=O)NCc1cccc(C(F)(F)F)c1)C2,.,.,?,.,23.1µM*,?
c1ccc(-c2nnc(N3CCN(c4ccccn4)CC3)c3ccccc23)cc1,1.8%,?,-72.8*,3.5%,?,?
O=C(/C=C/c1ccc2c(c1)OCO2)c1cccs1,.,.,.,.,5.96µM*,3.35µM*
CC(=O)Nc1cc(NC(C)=O)ncn1,-11.2%,21.8%,-11.1,-3.7%,-8.5%,8.8%
[2H]c1c([2H])c([2H])c(-c2nc(N3CCCCCC3)sc2C(=O)c2ccccc2)c([2H])c1[2H],?,7.31µM*,-18.4,?,?,?
COc1cccc(Cn2c(=O)c(-c3ccccc3)nc3cnc(N(C)C)nc32)c1,.,.,.,.,2.1%,?
CC(C)(C)c1ccc(C(=O)c2c[nH]c(C(=O)NCC3CCCO3)c2)cc1 (configuration not stated),-3.9%,7.1%,18.8,-2.3%,14.6µM*,?
Cc1ccc(C(=O)COC(=O)CN2C(=O)C3C4CCC(C4)C3C2=O)cc1[N+](=O)[O-] (configuration not stated),-2.5%,-4.4%,4.5,0.0%,?,?
CC(C)c1ccc(Nc2nc(CC(=O)O)cs2)cc1,-2.4%,7.4%,16.3,?,-24.6%,-27.4%
N#Cc1cccc(C(=O)OCC(=O)c2ccc3c(c2)NC(=O)CO3)c1,2.6%,-0.6%,12.2,5.1%,0.7%,-5.5%
Cc1cccc(C)c1NC(=O)C1(C)CN(S(C)(=O)=O)CC(=O)N1CCc1ccccc1F (configuration not stated),.,.,-3.3,.,12.8%,8.2%
CCCCCCn1cc(CN2CC(N3CCN(Cc4ccccc4F)CC3)CS2(=O)=O)nn1 (configuration not stated),.,.,-0.6,.,?,-29.7%
CC(=C(CCOC(=O)C(C)C)SSC(CCOC(=O)C(C)C)=C(C)N(C=O)Cc1cnc(C)nc1N)N(C=O)Cc1cnc(C)nc1N,.,.,.,.,-19.6%,-19.8%
CC[C@]1(c2ncc[nH]2)Cc2ccccc2O1,.,.,.,.,23.7µM*,?
CC(C(=O)Nc1ccccc1-c1ccccc1)N1CCN(C(=O)c2ccccc2)CC1 (configuration not stated),0.7%,15.7%,37.7,?,25.9µM*,?
SMILES,SW480 rereplic,MCF10A rereplic,IL-1B inflam inh,BCR signal inh,TDP1 cell noCPT,TDP1 cell CPT
CCOc1ccc(CC(=O)NCCS(=O)(=O)N2CCN(c3ccccc3OC)CC2)cc1,.,.,.,.,20.6µM*,11.6µM*
O=S(=O)(c1cccs1)N1CCN(c2ncccn2)CC1,-14.2%,2.1%,10.1,-14.5%,-26.2%,-10.5%
O=C(NNc1ccccc1C(F)(F)F)c1sccc1Br,2.4%,5.6%,12.7,-15.7%,-7.4%,-4.7%
Cc1n[nH]c(C)c1CCNC(=O)C1CCC(=O)N(CCc2cccc(F)c2)C1 (configuration not stated),0.6%,5.3%,-15.5,0.2%,-12.4%,?
CC(C)N1C(=O)c2ccccc2NC(=O)C1C(=O)NC1CC1 (configuration not stated),.,.,36.1,.,17.0%,6.0%
c1ccc2oc(-c3[nH]ncc3CN(Cc3ccncc3)CC3CCCO3)cc2c1 (configuration not stated),-5.4%,-0.9%,-1.3,-8.2%,25.9µM*,?
CCOC(=O)c1ccc(NC(=O)C2CCCN(S(=O)(=O)c3cnc[nH]3)C2)cc1 (configuration not stated),8.5%,?,0.0,-29.3%,-5.0%,0.8%
COc1cc2ccccc2cc1C(=O)Nc1ccc(N2CCN(C)CC2)cc1,?,?,-2.9,11.5%,?,?
CCOC(=O)c1sc2nc(C)nc(NCc3ccccc3)c2c1C,-13.1%,?,-26.4,3.1%,20.6µM*,10.3µM*
COc1ccc(F)cc1-c1cc(C(=O)NC2CCCCC2)[nH]n1,.,.,-8.8,.,-11.4%,-9.0%
CC[C@]12c3[nH]c4cc(-c5ccco5)ccc4c3CCN1C(=O)[C@@H](CC(=O)NCc1ccco1)C[C@@H]2C(=O)N1CCN(C(=O)c2ccco2)CC1,?,20.5%,-3.7,-6.9%,?,?
CN(CC(=O)Nc1ccc(F)cc1)C(=O)CCc1ccccc1,-5.2%,-4.1%,-5.4,-4.5%,-11.3%,2.0%
CCc1cc(C(=O)N=Nc2c(O)[nH]c3ccc([N+](=O)[O-])cc23)c2ccccc2n1,-1.5%,0.0%,27.7,?,?,?
CCCCN1C(=O)/C(=C2\SC(N3CCCCC3)=NC2=O)c2ccccc21,-1.0%,?,-28.2,-3.4%,?,23.1µM*
COc1ccc(OCC(=O)N2c3ccc(C)cc3C3CN(C)CCC32)cc1 (configuration not stated),13.7%,-4.8%,5.6,1.8%,2.3%,18.3%
COCCCNC(=O)c1csc([C@@H]2O[C@H](CO)[C@H](O)[C@H](O)[C@H]2O)n1,.,.,6.7,.,4.0%,2.4%
COc1cc(Nc2ncc3c(n2)CCN(C(=O)Nc2ccc(C(C)C)cc2)C3)cc(OC)c1OC,.,.,-2.5,.,11.6µM*,?
